The nature of assay [1]: NCI Yeast Anticancer Drug Screen. Data for the rad50 strain (AID 155).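 Also: 0% = growth of vehicle-only cultures of the same strain.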 As to conditions: S. cerevisiae rad50 strain growth inhibition; at 50.0 µM; hits give high values. The procedure, abridged:
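A DNA repair-deficient yeast mutant serves as the test organism; compound-induced growth inhibition is calculated against vehicle-treated cells.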

Assay [2] in a line: NCI Yeast Anticancer Drug Screen. Data for the mec2-1 strain (AID 157). Particulars: S. cerevisiae mec2-1 strain, at 50.0 µM, hits give high values. Summed up: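 Yeast mec2-1 mutant treated with compound. Readout: growth inhibition vs vehicle controls.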
Assay [3] in a line: NCI Yeast Anticancer Drug Screen. Data for the sgs1 mgt1 strain (AID 161).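 Also: 0% = growth of cultures given vehicle only.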 As to conditions: S. cerevisiae sgs1 mgt1 strain, at 50.0 µM, hits give high values. The procedure, abridged: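 Test agents were incubated with a DNA-repair-mutant yeast strain. Growth was then read and compared against vehicle-treated controls.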
A short description of assay [4]: NCI Yeast Anticancer Drug Screen. Data for the cln2 rad14 strain (AID 165).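 Also: 0% = growth equal to vehicle treated cultures.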 Particulars: S. cerevisiae cln2 rad14 strain, at 50.0 µM, hits give high values. The procedure, abridged: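 cln2 rad14 yeast strain; compound exposure; growth inhibition read vs vehicle controls.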
A short description of assay [5]: NCI Yeast Anticancer Drug Screen. Data for the bub3 strain (AID 167). As to conditions: S. cerevisiae bub3 mutant strain, at 50.0 µM, hits give high values. Summed up:
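Inhibition values come from growth of compound-treated mutant yeast normalised to vehicle-treated controls.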

Assay [6] is described as follows: NCI Yeast Anticancer Drug Screen. Data for the mlh1 rad18 strain (AID 175). As to conditions: S. cerevisiae mlh1 rad18 strain growth inhibition; at 50.0 µM; hits give high values. Summed up:
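Yeast w/ defined DNA-repair lesions; compound exposure; growth vs vehicle controls → % inhibition.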

About 79,000 compounds went through this panel and 15% of them were active in at least one assay; those are over-represented in the sample as a whole. A number with no mark means an inactive call. Active and inactive are the calls of the source. Rule as the data show it: active = growth inhibition above about 70%; inactive = the rest.

Regarding `O=C(NNC(O)C(F)(F)F)c1ccccc1` (stereo not given), the growth inhibition was 12.3% in assay [1]; 2.4% in assay [2]; 10.1% in assay [3]; -35.2% in assay [4]; 11.2% in assay [5]; 1.5% in assay [6].

On to `CCC1(O)C(=O)c2ccccc2N(c2ccccc2)C1=O` (stereo not given), for which the growth inhibition in assay [1] was 9.05%; in assay [2], 3.7%; in assay [3], 4%; in assay [4], -5.85%; in assay [5], 8.3%; in assay [6], 18.2%.

As for `CC1(C)C(c2ccccc2)=NN(O)c2ccccc21`, the growth inhibition in assay [1] was -22.3%; in assay [2], -15.8%; in assay [3], 0.25%; in assay [4] it was 15.4%; in assay [5], -4.5%; in assay [6] it was -9.4%.

`O=C(O)[C@H](CSSC[C@@H](C(=O)O)N1C(=O)c2ccccc2C1=O)N1C(=O)c2ccccc2C1=O`: the growth inhibition in assay [1] is 20.3%; in assay [2], -6.4%; in assay [3], -4.85%; in assay [4] it was 31.4%; in assay [5] it was 2.8%; in assay [6] it was -4.4%.

Turning to `CC(C)(C)C1(C#N)C(=O)N(c2ccc(Cl)cc2)C12c1ccccc1-c1ccccc12` (stereo not given), the growth inhibition in assay [1] is 4.55%; in assay [2] it was 9.55%; in assay [3], 6.45%; in assay [4], 19.2%; in assay [5], -4.5%; in assay [6], 20.4%.

With `CC(=O)Nc1ccccc1O`, the growth inhibition was -4.75% in assay [1]; -15.2% in assay [2]; -0.85% in assay [3]; -18.3% in assay [4]; 0.35% in assay [5]; 14.2% in assay [6].

In the case of `CCCCC(=O)NCCNC(=O)CCCC`, the growth inhibition in assay [1] is -0.5%; in assay [2], 7%; in assay [3], -1.8%; in assay [4] it was -18.6%; in assay [5] it was 14.2%; in assay [6], 9.55%.

As to `CC(C)(C)NC(=O)C12C3C4C1C1C2C3C41C(=O)NC(C)(C)C` (stereo not given), the growth inhibition is -19.3% in assay [1]; -9% in assay [2]; -15.9% in assay [3]; -39.7% in assay [4]; -26.1% in assay [5]; -19.5% in assay [6].

On to `O=C1CC2CC(=O)C(S(=O)c3ccccc3)C2C1` (stereo not given), for which the growth inhibition in assay [1] is 6.25%; in assay [2], 11.7%; in assay [3] it was 20.1%; in assay [4], 3.35%; in assay [5], -1.6%; in assay [6], 18.6%.

Regarding `CCOc1ccc(Cc2ccccc2)cc1`, the growth inhibition was -8.95% in assay [1]; -23.9% in assay [2]; -7% in assay [3]; 1.5% in assay [4]; -8.25% in assay [5]; -5.35% in assay [6].

As for `Cc1ccccc1S(=O)(=O)N1C(=O)c2ccccc2S1(=O)=O`, the growth inhibition in assay [1] is 12.8%; in assay [2], -13.8%; in assay [3], 5.35%; in assay [4], 10.2%; in assay [5], 5.15%; in assay [6], -13.8%.

Consider `CCCCCCC1NN(C(C)=O)C(CCCCCC)NN1C(C)=O` (stereo not given), for which the growth inhibition in assay [1] is 10.5%; in assay [2], -4.1%; in assay [3], 7.65%; in assay [4], 49.1%; in assay [5], 7.1%; in assay [6] it was -3.75%.

For the molecule `O=S1(=O)CC(Cl)C(I)C1` (stereo not given), the growth inhibition in assay [1] was 99.4% (active); in assay [2] it was 99.7% (active); in assay [3], 99.5% (active); in assay [4], 98.8% (active); in assay [5], 99.5% (active); in assay [6], 99.2% (active).

With `COC(=O)C(Cl)(Cl)c1nc(NC(C)=O)[nH]c(=O)c1Cl`, the growth inhibition in assay [1] was 0.45%; in assay [2], 13.3%; in assay [3] it was 3.65%; in assay [4], -20%; in assay [5], -16.4%; in assay [6], 0.45%.

Consider `Cn1cnc2c(Cl)ncnc21`, for which the growth inhibition in assay [1] was 12.9%; in assay [2] it was 34.5%; in assay [3], -20.9%; in assay [4], -18.4%; in assay [5], -0.55%; in assay [6], 5.65%.

With `CCN(CC)CCOC(=O)c1c2nc3c(C(=O)OCCN(CC)CC)ccc(C)c3oc-2c(C)c(=O)c1N`, the growth inhibition is 79.5% (active) in assay [1]; 35.9% in assay [2]; 42.1% in assay [3]; -5.2% in assay [4]; 61.9% in assay [5]; 36.3% in assay [6].

For the molecule `Cc1ccc(S(=O)(=O)n2cnc(CC(NC(=O)C3CCC(=O)N3C(=O)OCc3ccccc3)C(=O)N3CCCC3C(=O)NN)c2)cc1` (stereo not given), the growth inhibition in assay [1] is -38.9%; in assay [2], -43.1%; in assay [3], -30.8%; in assay [4], -9.95%; in assay [5] it was -30.9%; in assay [6], -18.2%.

With `CCc1c(C)c(C#N)c(=S)n(C2OC(CO)C(O)C(O)C2O)c1C` (stereo not given), the growth inhibition in assay [1] is -61.8%; in assay [2], 3.95%; in assay [3] it was -19.7%; in assay [4], 9.4%; in assay [5] it was 8.35%; in assay [6] it was -4%.

Take `CC(=O)OCC1OC(n2ccc(NC(=O)Nc3ccn(C4OC(COC(C)=O)C(OC(C)=O)C4OC(C)=O)c(=O)n3)nc2=O)C(OC(C)=O)C1OC(C)=O` (stereo not given): the growth inhibition was -2.25% in assay [1]; -11.1% in assay [2]; 8.25% in assay [3]; -5.35% in assay [4]; -2.25% in assay [5]; 10.9% in assay [6].

Take `Cc1cc(N2CCCCC2)nc2ccccc12`: the growth inhibition was 4.95% in assay [1]; -4.4% in assay [2]; -18.6% in assay [3]; -3.9% in assay [4]; -1.85% in assay [5]; 9.25% in assay [6].

(Values after PubChem BioAssay (NCI).)
